BAZ2B block: BAZ2B (human) inhibition | Q9UIF8 | AlphaScreen BAZ2B-H3K14Ac peptide displacement | Potency, µM (doses to about 114 µM), usual class: inhibitors | 4.4% of 360,000 active | AID 504333; note: nearly all actives have a fitted effect of over 60% in size
Target sequence (Q9UIF8 whole entry, looked up): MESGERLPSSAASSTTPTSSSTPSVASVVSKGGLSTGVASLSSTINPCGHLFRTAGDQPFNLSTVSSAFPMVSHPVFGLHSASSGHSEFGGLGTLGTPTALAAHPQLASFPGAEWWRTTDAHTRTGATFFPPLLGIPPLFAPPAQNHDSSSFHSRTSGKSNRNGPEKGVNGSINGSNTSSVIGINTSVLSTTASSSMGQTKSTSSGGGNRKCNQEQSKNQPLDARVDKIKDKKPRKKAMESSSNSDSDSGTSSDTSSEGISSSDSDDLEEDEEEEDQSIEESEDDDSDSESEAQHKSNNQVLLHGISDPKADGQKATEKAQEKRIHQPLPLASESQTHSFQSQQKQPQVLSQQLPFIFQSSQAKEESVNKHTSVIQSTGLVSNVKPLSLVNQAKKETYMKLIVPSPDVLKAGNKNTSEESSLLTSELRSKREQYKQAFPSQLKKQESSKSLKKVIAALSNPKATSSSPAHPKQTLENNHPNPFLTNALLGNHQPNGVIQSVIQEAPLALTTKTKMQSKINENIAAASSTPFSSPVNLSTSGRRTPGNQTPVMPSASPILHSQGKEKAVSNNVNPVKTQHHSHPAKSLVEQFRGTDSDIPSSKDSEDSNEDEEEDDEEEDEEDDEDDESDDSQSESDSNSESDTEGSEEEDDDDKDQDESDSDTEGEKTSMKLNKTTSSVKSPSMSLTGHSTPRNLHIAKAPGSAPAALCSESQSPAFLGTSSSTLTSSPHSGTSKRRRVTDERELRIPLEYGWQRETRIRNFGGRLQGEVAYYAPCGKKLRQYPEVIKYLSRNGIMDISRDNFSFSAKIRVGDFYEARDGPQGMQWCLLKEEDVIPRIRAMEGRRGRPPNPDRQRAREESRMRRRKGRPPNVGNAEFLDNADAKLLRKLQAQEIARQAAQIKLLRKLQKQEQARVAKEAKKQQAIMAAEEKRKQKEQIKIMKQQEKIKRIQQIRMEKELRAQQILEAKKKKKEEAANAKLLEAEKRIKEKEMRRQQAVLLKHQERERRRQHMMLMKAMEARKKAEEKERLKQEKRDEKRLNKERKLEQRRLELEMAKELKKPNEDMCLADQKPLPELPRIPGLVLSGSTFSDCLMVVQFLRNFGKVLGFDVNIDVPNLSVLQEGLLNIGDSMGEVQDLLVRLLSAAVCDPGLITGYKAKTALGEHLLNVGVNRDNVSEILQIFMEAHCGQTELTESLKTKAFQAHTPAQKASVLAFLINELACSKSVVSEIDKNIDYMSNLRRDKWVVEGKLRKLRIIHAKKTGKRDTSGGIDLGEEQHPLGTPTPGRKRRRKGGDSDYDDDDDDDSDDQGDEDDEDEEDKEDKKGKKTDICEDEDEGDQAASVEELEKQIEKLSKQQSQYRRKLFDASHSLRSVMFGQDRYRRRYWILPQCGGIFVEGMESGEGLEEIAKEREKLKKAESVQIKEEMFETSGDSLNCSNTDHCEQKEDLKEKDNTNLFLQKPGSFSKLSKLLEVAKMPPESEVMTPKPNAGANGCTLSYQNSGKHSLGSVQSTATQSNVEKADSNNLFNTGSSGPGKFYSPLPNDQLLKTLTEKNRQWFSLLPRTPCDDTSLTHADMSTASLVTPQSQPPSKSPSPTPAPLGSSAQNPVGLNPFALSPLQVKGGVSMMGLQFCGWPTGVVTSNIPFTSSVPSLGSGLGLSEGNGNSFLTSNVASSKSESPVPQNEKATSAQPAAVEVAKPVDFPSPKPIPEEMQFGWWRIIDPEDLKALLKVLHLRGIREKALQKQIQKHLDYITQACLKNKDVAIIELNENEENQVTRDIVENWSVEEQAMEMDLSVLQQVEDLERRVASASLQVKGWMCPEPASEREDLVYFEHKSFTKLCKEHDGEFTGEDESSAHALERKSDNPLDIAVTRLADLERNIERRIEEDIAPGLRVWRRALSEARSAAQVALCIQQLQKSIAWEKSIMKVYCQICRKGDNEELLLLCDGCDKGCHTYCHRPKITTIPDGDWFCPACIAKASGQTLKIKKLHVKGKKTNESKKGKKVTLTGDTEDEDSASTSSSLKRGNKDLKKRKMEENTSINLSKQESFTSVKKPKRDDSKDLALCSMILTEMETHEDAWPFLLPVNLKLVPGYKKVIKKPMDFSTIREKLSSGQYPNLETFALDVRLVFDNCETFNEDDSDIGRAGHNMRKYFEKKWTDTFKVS
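Inhibition is scored as reduced AlphaScreen emission. The BAZ2B/b-H3(5-23)K14Ac complex (50 nM each) in PBS pH 7.4, 0.01% Tween-20 meets compound (up to 110 uM) for 30 min at RT before bead addition.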
JMJD2A Tudor: inhibitors of human JMJD2A Tudor domain; Potency, µM (series often up to 114 µM), actives largely listed as inhibitors; AlphaScreen JMJD2A-Tudor / H3K4me3 peptide binding; 4.4% of 390,000 active; AID 504339; note: nearly all actives have a fitted effect of over 50% in size
G9a inh: blocks human histone lysine methyltransferase G9a. Q96KQ7. G9a H3K9 monomethylation, AlphaScreen, 2 h. Potency, µM (series often up to 102 µM), actives largely listed as inhibitors. 8.8% of 350,000 active; note: nearly all actives have a fitted effect of over 75% in size
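Step 1: enzyme (final 20 nM) with compound, 15 min RT. Step 2: substrate peptide 500 nM and SAM 20 uM, 2 h RT. Step 3: anti-H3K9me1 antibody and AlphaScreen beads, 10 min, then plate read.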
PLK1 PBD block: blocks phosphopeptide binding to human PLK1 polo-box domain; P53350; Plk1 PBD binding of FITC phosphopeptide, fluorescence polarization; Potency, µM, actives largely listed as inhibitors; 2.8% of 360,000 active; AID 720504; note: series mostly up to about 57 µM; nearly all actives have a fitted effect of over 65% in size
HP1b chromo inh: HP1-beta chromodomain-methylated histone interaction inhibition. AlphaScreen HP1-beta / biotin-H3K9me3 peptide binding. Potency, µM (series often up to 114 µM), usual class: inhibitors. 0.56% of 390,000 active. P83916. AID 540317; note: nearly all actives have a fitted effect of over 70% in size
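HP1-beta protein (50 nM final) preincubated 30 min at room temperature with biotinylated H3(1-18)K9me3 peptide (50 nM) in PBS pH 7.4, 0.01% Tween-20, then compound added for 30 min. AlphaScreen streptavidin donor/nickel chelate acceptor beads (10 ug/mL final), 30 min dark, luminescence read.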
PI5P4K alpha inh: inhibitors of human PI5P4K alpha | P48426 | PI5P4Kalpha enzyme, ADP-Glo luminescence, 60 min; stronger effect = lower value | max response, % | 1.2% of 330,000 active | AID 652105; active = max response of -50% or lower; inconclusive = between -30% and -50%; inactive = -30% or higher; note: value at the top dose of about 77 µM
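Reactions run in 0.038 M HEPES pH 7.4, 0.28 mM EGTA, 0.1% CHAPS and 5% DMSO, with PI5P4Kalpha, substrate, compound and 5 microM ATP final, one hour at room temperature. Readout is ADP-Glo luminescence.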
Each line names hits and unclear results; the compound was inactive in the other large screens. Hits are enriched below; roughly 12% of the tested compounds scored in any of these assays. Unless noted, calls come from the whole dose curve; as a rule, active = well fitted curve in the direction sought with a large enough effect; inconclusive = small, poorly fitted or top-dose-only effect, or another doubt; inactive = no such curve, though single readings can be large; an effect the other way counts as inactive or inconclusive.

Cc1cc(N)ccc1N1CCCC1	BAZ2B block 45µM, JMJD2A Tudor 20µM, G9a inh inconclusive, PLK1 PBD block inconclusive, HP1b chromo inh 50µM, PI5P4K alpha inh -72
CCc1ccccc1NC(=O)c1sc2nc(C)cc(C)c2c1N	JMJD2A Tudor inconclusive, PLK1 PBD block 23.8µM
CCCn1c(N2CCN(CC(=O)Nc3ccc4c(c3)OCCO4)CC2)nc2ccccc21	BAZ2B block inconclusive, JMJD2A Tudor inconclusive, G9a inh 50µM
COc1ccccc1N1CC(C(=O)Nc2nnc(SCc3cccnc3)s2)CC1=O (stereo unspecified)	none (no result: G9a inh)
CC[N+]1=CN(c2ccccc2)C(C)=CC1(C)C	JMJD2A Tudor inconclusive, G9a inh 1.78µM, PLK1 PBD block inconclusive
O=C(O)c1cc(Cl)c2ccccc2c1O	none
COc1ccc(NC(=O)C(OC(=O)CNC(=O)c2ccccc2)c2ccccc2)cc1Cl (stereo unspecified)	none (no result: BAZ2B block, G9a inh, PLK1 PBD block, HP1b chromo inh, PI5P4K alpha inh)
CCN(C(=O)c1c(C)cc(=O)oc1C)c1ccc2c(c1)OCO2	none
CCOC(=O)C1=C(C)N=c2s/c(=C\c3ccc(C(=O)O)cc3)c(=O)n2C1c1ccc(F)cc1 (stereo unspecified)	BAZ2B block inconclusive, JMJD2A Tudor inconclusive, G9a inh 79µM, PLK1 PBD block 30µM
CCn1c(SCC(=O)Nc2ccc3c(c2)OCO3)nc2c(c1=O)SC(C)C2 (stereo unspecified)	none
Cc1cc(C)n(CC(=O)NNC(=O)C2CC(=O)N(Cc3ccccc3Cl)C2)n1 (stereo unspecified)	G9a inh 45µM
O=C(NCCCCCCNC(=O)c1cncc(O)c1)c1cncc(O)c1	BAZ2B block 50µM, JMJD2A Tudor 16µM, G9a inh 71µM
CCOC(=O)c1c(NC(=O)CSc2nncs2)sc(C)c1C	BAZ2B block inconclusive, G9a inh 10µM
COCCn1nnnc1C(c1cccc(C(F)(F)F)c1)N1CCOCC1 (stereo unspecified)	G9a inh inconclusive
COc1ccc(OC)c(CN2C(=O)CSCC2(C)C(=O)NCc2ccccc2)c1 (stereo unspecified)	none (no result: BAZ2B block, JMJD2A Tudor, G9a inh, HP1b chromo inh)
Cc1ccc(C(OCC(C)(C)C[N+](C)(C)C)c2ccccc2)cc1 (stereo unspecified)	JMJD2A Tudor 22µM
O=C(CNCCCO)Nc1cc(C(F)(F)F)cc(NC(=O)CNCCCO)c1Cl	G9a inh 11µM
O=C(CSc1nc2ccccc2[nH]1)NC1CCCC1	BAZ2B block 79µM, G9a inh 50µM
CCCn1c(N)c(C(=O)CSc2ncnc3sccc23)c(=O)n(C)c1=O	none
COCc1cc(C)nc(SCC(=O)Nc2ccc(C)c(C)c2)c1C#N	none
O=C(NNC(=O)c1cccnc1SCc1cccc([N+](=O)[O-])c1)c1cccnc1	G9a inh 35.5µM
CNc1ccc(Cl)nn1	none
CCOC(=O)N1CCN(C(=O)CCc2nc3sc4c(c3c(=O)[nH]2)CCCC4)CC1	none
CCn1cc(Br)c(C(=O)Nc2sc3c(c2C(N)=O)CCCC3)n1	none
COc1ccc(C(=O)Oc2cc(-c3ccc4c(c3)OCO4)cc(=O)c3c(C)oc(C)c23)cc1	G9a inh inconclusive (no result: PLK1 PBD block, PI5P4K alpha inh)
COc1ccc(/C=C2\SC(N)=NC2=O)cc1	none
CN(C(=O)C=Cc1ccco1)c1ccccc1	none (no result: BAZ2B block, G9a inh)
CCC(=O)n1nc(-c2ccco2)nc1N	G9a inh 45µM
CC(=O)Nc1nnc(SCc2cc(=O)c(OC(=O)c3ccccc3)co2)s1	none
Cc1nc(CNS(=O)(=O)c2ccc(F)cc2)cs1	none
CCN(CC)c1ccc(CNc2ccc3c(c2)ncn3CC)cc1	BAZ2B block 15.8µM, JMJD2A Tudor 20µM, G9a inh 22.4µM, HP1b chromo inh 35.5µM
COc1ccc2[nH]c(C(=O)O)c(NS(=O)(=O)c3ccc(OC)c(OC)c3)c2c1	BAZ2B block inconclusive, JMJD2A Tudor inconclusive, G9a inh inconclusive, PLK1 PBD block inconclusive (no result: PI5P4K alpha inh)
CC(=S)c1c(C)cc2cc(C)ccn12	BAZ2B block 10µM, JMJD2A Tudor 25.1µM, G9a inh inconclusive, PLK1 PBD block inconclusive, HP1b chromo inh 22.4µM
